“And” between values parts separate entries of the source, which are not always exact repeats. Equal values may be shown once. This is part of a sample that, as a whole, favours compounds with a hit. Of some 83,000 tested, about 20% had one in any assay.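 Testing used 96-well plates and a 48-hour single-concentration exposure. Example: -40 means 40% of the starting cells died.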 The source made the active and inactive calls. The calls were made as follows: active = growth percent below 10; inactive = the rest.
How the values were obtained:
Assay in all cases: NCI-60 one-dose screen, 48 h (100 = growth as untreated, 0 = no growth, -100 = all killed)
[1] = system: SK-MEL-2 melanoma
[2] = system: EKVX NSCLC
[3] = system: SN12C renal
[4] = system: UO-31 renal
[5] = system: TK-10 renal
[6] = system: ACHN renal
[7] = system: CAKI-1 renal
[8] = system: A498 renal
[9] = system: HL-60(TB) leukemia
[10] = system: CCRF-CEM leukemia; conditions: 10 µM unless noted
[11] = system: MOLT-4 leukemia
[12] = system: SR leukemia
[13] = system: RPMI-8226 leukemia
[14] = system: OVCAR-8 ovarian; conditions: 10 µM unless noted
[15] = system: OVCAR-5 ovarian; conditions: 10 µM unless noted
[16] = system: OVCAR-4 ovarian
[17] = system: SK-OV-3 ovarian; conditions: 10 µM unless noted
[18] = system: IGROV1 ovarian; conditions: 10 µM unless noted
[19] = system: OVCAR-3 ovarian
[20] = system: HS 578T breast

Measured: growth

O=C(O)C(O)c1ccc(Cl)cc1 (stereo not drawn)
inactive: [1]; 10 µM unless noted 106% and 118% | [2]; 10 µM unless noted 102% and 120% | [3]; 10 µM unless noted 100% and 107% | [4]; 10 µM unless noted 99.6% and 87.7% | [5]; 10 µM unless noted 99% and 105% | [6]; 10 µM unless noted 112% and 108% | [7]; 10 µM unless noted 97.6% and 104% | [8]; 10 µM unless noted 102% and 106% | [9]; 10 µM unless noted 101% | [10] 106% | [11]; 10 µM unless noted 113% | [12]; 10 µM unless noted 102% | [13]; 10 µM unless noted 111% and 92.1% | [14] 109% and 103% | [15] 110% | [16]; 10 µM unless noted 102% and 109% | [17] 101% and 108% | [18] 110% and 111% | [19]; 10 µM unless noted 116% and 104%

C/C(=C\c1ccn(-c2ccc(N)c(C(F)(F)F)c2)n1)[C@@H]1C[C@@H]2O[C@]2(C)CCC[C@H](C)[C@H](O)[C@@H](C)C(=O)C(C)(C)[C@@H](O)CC(=O)O1
inactive: [1]; 10 µM unless noted 45.1% | [2]; 10 µM unless noted 39.7% | [3]; 10 µM unless noted 41.3% | [4]; 10 µM unless noted 32.7% | [5]; 10 µM unless noted 52.6% | [6]; 10 µM unless noted 46.3% | [7]; 10 µM unless noted 52.1% | [8]; 10 µM unless noted 22.6% | [10] 14.3% | [11]; 10 µM unless noted 10.2% | [14] 28.4% | [15] 23% | [16]; 10 µM unless noted 55.1% | [17] 45% | [18] 40.4% | [20]; 10 µM unless noted 25.1%
active: [9]; 10 µM unless noted 7.41% | [12]; 10 µM unless noted 7.67% | [13]; 10 µM unless noted 9.58% | [19]; 10 µM unless noted -0.83%

C[C@]12CCc3sc(Nc4ccc(OC(F)(F)F)cc4)nc3C1=CC[C@@H]1[C@@H]2CC[C@]2(C)C(=O)CC[C@@H]12
active: [10] 5.05% | [11]; 10 µM unless noted 4.15% | [13]; 10 µM unless noted 2.88%
inactive: [1]; 10 µM unless noted 61.8% | [2]; 10 µM unless noted 78.4% | [3]; 10 µM unless noted 71.2% | [4]; 10 µM unless noted 54.3% | [5]; 10 µM unless noted 98.2% | [6]; 10 µM unless noted 71.6% | [7]; 10 µM unless noted 60.4% | [8]; 10 µM unless noted 75% | [9]; 10 µM unless noted 44% | [12]; 10 µM unless noted 16.9% | [14] 66.5% | [15] 91.9% | [16]; 10 µM unless noted 64% | [17] 69.9% | [18] 93.6% | [19]; 10 µM unless noted 37.4% | [20]; 10 µM unless noted 38.5%

C[C@@]12CCCc3coc(c31)C(=O)c1cc3c(cc12)C(=O)C1=C(NCCS1(=O)=O)C3=O
active: [1]; 10 µM unless noted -41.3% | [3]; 10 µM unless noted -79.3% | [9]; 10 µM unless noted -45% | [10] -28.7% | [11]; 10 µM unless noted -31.5% | [12]; 10 µM unless noted -13.3% | [13]; 10 µM unless noted -30.4% | [14] -13.1% | [15] -28.3% | [16]; 10 µM unless noted -89.3% | [17] -12.6% | [18] -23.9% | [19]; 10 µM unless noted -47.2% | [20]; 10 µM unless noted -12.3%
inactive: [2]; 10 µM unless noted 11.1% | [4]; 10 µM unless noted 35.7% | [5]; 10 µM unless noted 28.2% | [6]; 10 µM unless noted 30.6% | [7]; 10 µM unless noted 10.5% | [8]; 10 µM unless noted 35.3%

O=Cc1cn(Cc2ccccc2)c2ccccc12
active: [8]; 10 µM unless noted -92.7% | [15] -20.3% | [18] -21.4%
inactive: [1]; 10 µM unless noted 27.1% | [2]; 10 µM unless noted 120% | [3]; 10 µM unless noted 98.1% | [4]; 10 µM unless noted 55.6% | [5]; 10 µM unless noted 25.1% | [6]; 10 µM unless noted 91.3% | [7]; 10 µM unless noted 21.9% | [9]; 10 µM unless noted 105% | [10] 104% | [11]; 10 µM unless noted 99.8% | [12]; 10 µM unless noted 93% | [13]; 10 µM unless noted 61.2% | [14] 85.8% | [16]; 10 µM unless noted 55.1% | [17] 61.4% | [19]; 10 µM unless noted 68.6%

CC(=O)Cc1ccc2c(c1)OCO2
inactive: [1]; 10 µM unless noted 112% | [2]; 10 µM unless noted 109% | [3]; 10 µM unless noted 101% | [4]; 10 µM unless noted 102% | [5]; 10 µM unless noted 110% | [6]; 10 µM unless noted 108% | [7]; 10 µM unless noted 96.9% | [8]; 10 µM unless noted 116% | [9]; 10 µM unless noted 77.4% | [10] 108% | [11]; 10 µM unless noted 121% | [12]; 10 µM unless noted 122% | [13]; 10 µM unless noted 113% | [14] 96.6% | [15] 94% | [16]; 10 µM unless noted 135% | [17] 107% | [19]; 10 µM unless noted 110% | [20]; 10 µM unless noted 111%

N#CCc1ccc(CC#N)cc1
inactive: [1]; 10 µM unless noted 99.4% | [2]; 10 µM unless noted 97.7% | [3]; 10 µM unless noted 86.7% | [4]; 10 µM unless noted 89.8% | [5]; 10 µM unless noted 100% | [6]; 10 µM unless noted 103% | [7]; 10 µM unless noted 97.1% | [8]; 10 µM unless noted 78.8% | [9]; 10 µM unless noted 92.9% | [10] 100% | [11]; 10 µM unless noted 99.9% | [12]; 10 µM unless noted 97.9% | [13]; 10 µM unless noted 98.8% | [14] 104% | [15] 104% | [16]; 10 µM unless noted 119% | [17] 98.5% | [18] 109% | [19]; 10 µM unless noted 110% | [20]; 10 µM unless noted 96.6%

Cc1cc2c(cc1-c1ccnc(/C=C/C(=O)O)c1)C(C)(C)CCC2(C)C
inactive: [1]; 10 µM unless noted 93.9% | [2]; 10 µM unless noted 86.1% | [3]; 10 µM unless noted 88% | [4]; 10 µM unless noted 62.1% | [5]; 10 µM unless noted 115% | [6]; 10 µM unless noted 81.6% | [7]; 10 µM unless noted 91.8% | [8]; 10 µM unless noted 73.7% | [9]; 10 µM unless noted 59.2% | [10] 95.7% | [11]; 10 µM unless noted 91.9% | [12]; 10 µM unless noted 77.9% | [13]; 10 µM unless noted 41.4% | [14] 79% | [15] 100% | [16]; 10 µM unless noted 104% | [17] 98.1% | [18] 100% | [19]; 10 µM unless noted 82.8% | [20]; 10 µM unless noted 59.6%

O=C(O)CCCc1ccc(N(CCCl)CCCl)cc1
active: [6]; 75 µM -12.3% | [7]; 75 µM -12.5% | [9]; 75 µM 3.35% | [11]; 75 µM 6.72% | [12]; 75 µM 5.82% | [13]; 75 µM 7.4% | [20]; 75 µM -4.49%
inactive: [1]; 10 µM 102% and 109% | [1]; 75 µM 100% | [2]; 10 µM 101% | [2]; 75 µM 82.2% | [3]; 10 µM 82.9% and 86.8% | [3]; 75 µM 41.2% | [4]; 10 µM 83.4% and 89.5% | [4]; 75 µM 28.8% | [5]; 10 µM 102% | [5]; 75 µM 84.6% | [6]; 10 µM 72.4% and 38.8% | [7]; 10 µM 57.9% and 34.2% | [8]; 10 µM 115% and 99.6% | [8]; 75 µM 68.5% | [9]; 10 µM 19.6% | [11]; 10 µM 73.4% and 35.5% | [12]; 10 µM 44.8% and 19.5% | [13]; 10 µM 84.4% and 90.7% | [14] 87.5% | [16]; 10 µM 102% and 107% | [16]; 75 µM 83.2% | [19]; 10 µM 111% and 108% | [19]; 75 µM 18.9% | [20]; 10 µM 120% and 113%

CC(=O)Nc1nc2c(s1)C1=CC[C@H]3[C@@H]4CC[C@H](OC(C)=O)[C@@]4(C)CC[C@@H]3[C@@]1(C)CC2
inactive: [1]; 10 µM unless noted 50.3% | [2]; 10 µM unless noted 82.9% | [3]; 10 µM unless noted 69.7% | [4]; 10 µM unless noted 72.7% | [5]; 10 µM unless noted 96.2% | [6]; 10 µM unless noted 67.7% | [7]; 10 µM unless noted 24.4% | [8]; 10 µM unless noted 62.1% | [9]; 10 µM unless noted 43.4% | [10] 57.7% | [11]; 10 µM unless noted 82.9% | [12]; 10 µM unless noted 21.5% | [13]; 10 µM unless noted 30.8% | [14] 70.8% | [15] 92.7% | [16]; 10 µM unless noted 69.4% | [17] 68.4% | [18] 62.5% | [19]; 10 µM unless noted 20.1% | [20]; 10 µM unless noted 39%

CC1=C([Te]c2ccccc2)C(=O)c2ccccc2C1=O
inactive: [9]; 10 µM unless noted 12.7% | [11]; 10 µM unless noted 31.4% | [12]; 10 µM unless noted 21.4%
active: [1]; 10 µM unless noted 9.62% | [2]; 10 µM unless noted -38.6% | [3]; 10 µM unless noted 5.18% | [4]; 10 µM unless noted -33.4% | [5]; 10 µM unless noted -33% | [6]; 10 µM unless noted -86.6% | [7]; 10 µM unless noted -46.5% | [8]; 10 µM unless noted -66% | [10] -44.9% | [13]; 10 µM unless noted -32.9% | [14] -15.9% | [15] -72.3% | [16]; 10 µM unless noted -72.4% | [17] -37.8% | [18] -21.5% | [19]; 10 µM unless noted -77.5% | [20]; 10 µM unless noted -22.4%

O=C(O)c1ccc(=O)[nH]c1
inactive: [1]; 10 µM unless noted 85.4% and 102% | [2]; 10 µM unless noted 111% and 98.7% | [3]; 10 µM unless noted 88.4% and 95.5% | [4]; 10 µM unless noted 92.2% and 88% | [5]; 10 µM unless noted 94.8% and 97.5% | [6]; 10 µM unless noted 100% and 106% | [7]; 10 µM unless noted 98.3% | [8]; 10 µM unless noted 63.4% and 107% | [9]; 10 µM unless noted 109% and 102% | [10] 106% and 95.4% | [11]; 10 µM unless noted 119% and 99.2% | [12]; 10 µM unless noted 87.7% and 105% | [13]; 10 µM unless noted 103% and 96.5% | [14] 101% and 103% | [15] 90.3% and 106% | [16]; 10 µM unless noted 111% and 106% | [17] 98.9% and 93% | [18] 109% | [19]; 10 µM unless noted 113% and 108% | [20]; 10 µM unless noted 98.5% and 102%

CC[C@H](C)[C@H](NC(=O)CN(C)C)C(=O)N(C)[C@H](C[C@@H](OC(C)=O)c1nc(C(=O)NC23C4C5C2C2C3C4C52C(=O)OC)cs1)C(C)C (stereo partly drawn)
inactive: [1]; 10 µM unless noted 34% | [2]; 10 µM unless noted 40.4% | [3]; 10 µM unless noted 31.8% | [4]; 10 µM unless noted 54.9% | [5]; 10 µM unless noted 57.7% | [6]; 10 µM unless noted 42.6% | [7]; 10 µM unless noted 44.8% | [11]; 10 µM unless noted 11% | [12]; 10 µM unless noted 10.4% | [13]; 10 µM unless noted 20.1% | [14] 21.6% | [15] 71.4% | [16]; 10 µM unless noted 48.7% | [17] 35.1% | [18] 36.3% | [20]; 10 µM unless noted 19.8%
active: [8]; 10 µM unless noted -1.71% | [9]; 10 µM unless noted -26.5% | [10] 6.24% | [19]; 10 µM unless noted -34%

Reference: PubChem BioAssay (NCI)
